Of roughly 8,800 targets only a part is listed; those with a hit were picked by preference. About 0.5% of all pairs of compound and target were hits.
What was measured:
Assay in all cases: log2 fold change, soluble protein after heating vs DMSO (PISA); higher = thermal stabilisation; K562 lysate, 10 uM; active = over 0.2 and 3.5 SD of the protein, either way, in both replicates (recomputed)
[1] = compound: CCCS(=O)(=O)Nc1ccc(F)c(C(=O)c2c[nH]c3ncc(-c4ccc(Cl)cc4)cc23)c1F [vemurafenib]
Summary of the method: (§1)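 Values give the log-two fold change in thermal stability against solvent controls, from duplicates. Crude K562 extract at 1 mg/mL protein, made by dounce homogenisation in PBS pH 7.4 with 1 mM MgCl2, was treated with 10 μM compound for 30 min. After 3 min heating across 48°C-58°C, aliquots were pooled, adjusted to 0.5% NP-40 at 4°C and centrifuged at 21,000xg for 90 min. The supernatant was measured by TMTpro 16plex LC-MS/MS with channel sums equalised.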

[2] = compound: CCCS(=O)(=O)Nc1ccc(F)c(C(=O)c2c[nH]c3ncc(Cl)cc23)c1F
Summary of the method: as §1

[3] = compound: CCN(CCCOc1ccc2c(Nc3cc(CC(=O)Nc4cccc(F)c4)[nH]n3)ncnc2c1)CCOP(=O)(O)O [barasertib]
Summary of the method: as §1

[4] = compound: CC[C@@H]1C(=O)N(C)c2cnc(Nc3ccc(C(=O)NC4CCN(C)CC4)cc3OC)nc2N1C1CCCC1
Summary of the method: as §1

[5] = compound: CC[C@@H]1C(=O)N(C)c2cnc(Nc3ccc(C(=O)N[C@H]4CC[C@H](N5CCN(CC6CC6)CC5)CC4)cc3OC)nc2N1C(C)C [volasertib]
Summary of the method: as §1

[6] = compound: CCn1c(C(=O)N(C2CC2)C2CC2)cc2c3c(ncn3C)c(Nc3cc(C)n(C)n3)nc21
Summary of the method: as §1

[7] = compound: CCn1cc(-c2ccnc3[nH]c(-c4cccc(CN(C)C)c4)cc23)c(-c2ccc(NC(=O)N(C)C)cc2)n1
Summary of the method: as §1

[8] = compound: CN1CCC(CNc2ccc3ncc(-c4cccc(OC(F)(F)F)c4)n3n2)CC1
Summary of the method: as §1

[9] = compound: CN1CCN(CCOc2cc(OC3CCOCC3)c3c(Nc4c(Cl)ccc5c4OCO5)ncnc3c2)CC1 [saracatinib]
Summary of the method: as §1

[10] = compound: CN1CCN(c2nc(C3=C(c4c[nH]c5ccccc45)C(=O)NC3=O)c3ccccc3n2)CC1 [sotrastaurin]
Summary of the method: as §1

[11] = compound: CN1CC[C@H](c2c(O)cc(O)c3c(=O)cc(-c4ccccc4Cl)oc23)[C@H](O)C1 [alvocidib]
Summary of the method: as §1

[12] = compound: CN1CCc2c(c3ccccc3n2Cc2ccc(C(=O)NO)cc2)C1 [Tubastatin A]
Summary of the method: as §1

[13] = compound: CNC(=O)C1=CC=CC=C1NC2=NC(=NC=C2Cl)NC3=C(C=C(C=C3)N4CCOCC4)OC
Summary of the method: as §1

[14] = compound: CNC(=O)c1ccc(Nc2ncc(C(F)(F)F)c(NCc3nccnc3N(C)S(C)(=O)=O)n2)cc1 [defactinib]
Summary of the method: as §1

[15] = compound: CNc1nc(-c2ccc3c(N)n[nH]c3c2)cc(N2C[C@@H](C(=O)NC3CCCCC3)CC[C@H]2C)n1
Summary of the method: as §1

[16] = compound: COC(=O)N[C@@H](C)CNc1nccc(-c2cn(C(C)C)nc2-c2cc(Cl)cc(NS(C)(=O)=O)c2F)n1 [encorafenib]
Summary of the method: as §1

[17] = compound: COC(=O)[C@H](CCSC)NC(=O)C1=C(C=C(C=C1)NC[C@H](CS)N)C2=CC=CC=C2
Summary of the method: as §1

[18] = compound: COc1cc(Nc2ncc3c(n2)-c2ccc(Cl)cc2C(c2c(F)cccc2OC)=NC3)ccc1C(=O)O [alisertib]
Summary of the method: as §1

[19] = compound: COc1cc2nc(-c3cc(F)ccc3O)nc(N[C@@H]3CNC[C@H]3C(C)(C)O)c2cc1OC
Summary of the method: as §1

[20] = compound: COc1cc2ncnc(Nc3ccc(F)c(Cl)c3)c2cc1OCCCN1CCOCC1 [gefitinib]
Summary of the method: as §1

Measured: log2 fold change

MSH2 (UniProt P43246)
inactive: [1] -0.014 | [2] 0.001 | [3] 0.007 | [4] -0.033 | [5] -0.068 | [6] 0.038 | [7] 0.003 | [8] -0.055 | [9] 0 | [10] 0.032 | [11] 0.026 | [12] -0.105 | [13] -0.017 | [14] 0.023 | [15] 0.007 | [16] 0.011 | [17] 0.061 | [18] -0.011 | [19] -0.002 | [20] -0.007

NBEAL2 (UniProt Q6ZNJ1)
Chain of UniProt Q6ZNJ1 (Q6ZNJ1 whole entry, looked up): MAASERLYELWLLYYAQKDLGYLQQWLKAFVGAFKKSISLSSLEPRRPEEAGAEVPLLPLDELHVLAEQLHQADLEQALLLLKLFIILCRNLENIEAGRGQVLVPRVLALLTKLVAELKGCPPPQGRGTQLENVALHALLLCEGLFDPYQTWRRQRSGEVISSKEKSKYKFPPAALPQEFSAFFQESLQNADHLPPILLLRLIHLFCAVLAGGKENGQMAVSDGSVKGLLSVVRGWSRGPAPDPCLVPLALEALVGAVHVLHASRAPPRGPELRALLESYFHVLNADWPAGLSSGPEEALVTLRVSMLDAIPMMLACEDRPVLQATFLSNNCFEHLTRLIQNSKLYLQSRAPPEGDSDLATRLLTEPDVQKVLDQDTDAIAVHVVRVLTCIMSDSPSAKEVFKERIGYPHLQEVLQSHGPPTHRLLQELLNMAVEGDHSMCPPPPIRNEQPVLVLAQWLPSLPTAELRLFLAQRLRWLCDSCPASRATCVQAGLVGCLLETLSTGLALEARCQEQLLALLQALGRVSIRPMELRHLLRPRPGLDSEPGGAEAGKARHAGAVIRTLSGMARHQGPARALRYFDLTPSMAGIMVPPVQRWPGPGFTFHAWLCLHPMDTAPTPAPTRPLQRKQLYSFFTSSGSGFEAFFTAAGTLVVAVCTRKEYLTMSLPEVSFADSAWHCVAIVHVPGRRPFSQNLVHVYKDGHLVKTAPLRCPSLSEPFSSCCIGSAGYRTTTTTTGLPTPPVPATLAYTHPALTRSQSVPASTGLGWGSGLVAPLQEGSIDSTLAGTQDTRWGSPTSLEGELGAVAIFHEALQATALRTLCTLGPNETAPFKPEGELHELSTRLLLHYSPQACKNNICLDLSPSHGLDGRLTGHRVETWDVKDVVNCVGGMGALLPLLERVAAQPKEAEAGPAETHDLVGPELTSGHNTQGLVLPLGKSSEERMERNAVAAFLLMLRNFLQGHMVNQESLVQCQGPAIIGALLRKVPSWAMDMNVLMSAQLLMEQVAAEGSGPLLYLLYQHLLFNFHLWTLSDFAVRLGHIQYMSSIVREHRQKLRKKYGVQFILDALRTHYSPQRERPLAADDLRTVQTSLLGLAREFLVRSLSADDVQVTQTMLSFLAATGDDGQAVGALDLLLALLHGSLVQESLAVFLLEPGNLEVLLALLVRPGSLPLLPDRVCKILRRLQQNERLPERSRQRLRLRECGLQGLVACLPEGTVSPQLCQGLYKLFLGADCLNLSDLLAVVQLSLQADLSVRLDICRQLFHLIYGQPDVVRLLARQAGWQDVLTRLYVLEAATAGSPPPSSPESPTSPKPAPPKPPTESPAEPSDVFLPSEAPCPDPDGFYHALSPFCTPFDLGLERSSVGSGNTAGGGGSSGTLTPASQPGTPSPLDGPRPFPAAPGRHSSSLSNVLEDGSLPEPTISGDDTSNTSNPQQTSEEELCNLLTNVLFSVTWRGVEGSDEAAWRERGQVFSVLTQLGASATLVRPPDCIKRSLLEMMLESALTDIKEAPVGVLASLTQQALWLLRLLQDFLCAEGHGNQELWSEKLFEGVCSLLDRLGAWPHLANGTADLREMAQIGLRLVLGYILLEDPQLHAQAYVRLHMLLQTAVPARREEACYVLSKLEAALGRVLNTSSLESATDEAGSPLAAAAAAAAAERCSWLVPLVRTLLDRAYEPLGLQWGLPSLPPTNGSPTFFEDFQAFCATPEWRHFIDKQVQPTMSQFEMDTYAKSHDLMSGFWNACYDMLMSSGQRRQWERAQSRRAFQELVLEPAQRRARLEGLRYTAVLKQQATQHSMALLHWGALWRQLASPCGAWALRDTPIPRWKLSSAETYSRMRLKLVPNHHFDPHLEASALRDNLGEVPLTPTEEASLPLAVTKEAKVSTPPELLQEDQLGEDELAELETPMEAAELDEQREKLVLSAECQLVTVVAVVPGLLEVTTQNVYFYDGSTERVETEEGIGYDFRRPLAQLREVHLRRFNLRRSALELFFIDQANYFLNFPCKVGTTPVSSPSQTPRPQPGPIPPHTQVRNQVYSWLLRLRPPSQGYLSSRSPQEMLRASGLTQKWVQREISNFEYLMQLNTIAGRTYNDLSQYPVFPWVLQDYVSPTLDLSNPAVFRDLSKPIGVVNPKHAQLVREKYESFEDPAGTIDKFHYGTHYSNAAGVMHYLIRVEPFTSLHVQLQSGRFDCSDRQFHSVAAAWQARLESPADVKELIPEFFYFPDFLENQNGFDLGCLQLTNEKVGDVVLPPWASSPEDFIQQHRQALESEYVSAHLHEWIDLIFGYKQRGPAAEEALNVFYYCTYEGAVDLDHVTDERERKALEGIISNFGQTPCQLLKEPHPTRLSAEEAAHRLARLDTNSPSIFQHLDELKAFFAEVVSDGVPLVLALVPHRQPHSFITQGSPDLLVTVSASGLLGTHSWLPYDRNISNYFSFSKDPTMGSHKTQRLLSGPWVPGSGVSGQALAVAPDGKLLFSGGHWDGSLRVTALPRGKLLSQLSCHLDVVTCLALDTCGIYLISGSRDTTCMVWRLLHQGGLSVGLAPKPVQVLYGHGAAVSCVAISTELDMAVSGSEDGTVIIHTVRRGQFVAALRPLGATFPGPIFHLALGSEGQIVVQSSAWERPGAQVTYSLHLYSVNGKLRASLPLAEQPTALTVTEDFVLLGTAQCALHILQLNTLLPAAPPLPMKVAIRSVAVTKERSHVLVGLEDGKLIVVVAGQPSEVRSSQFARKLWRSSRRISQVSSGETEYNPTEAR
inactive: [1] -0.047 | [2] 0.021 | [3] 0.045 | [4] -0.053 | [5] -0.128 | [6] 0.01 | [7] 0.013 | [8] -0.037 | [9] 0.013 | [10] 0 | [11] 0.031 | [12] -0.141 | [13] -0.005 | [14] 0.022 | [15] 0.033 | [16] 0.003 | [17] -0.029 | [18] -0.053 | [19] -0.009 | [20] 0.01

PAIP2 (UniProt Q9BPZ3)
Chain of UniProt Q9BPZ3 (Q9BPZ3 whole entry, looked up): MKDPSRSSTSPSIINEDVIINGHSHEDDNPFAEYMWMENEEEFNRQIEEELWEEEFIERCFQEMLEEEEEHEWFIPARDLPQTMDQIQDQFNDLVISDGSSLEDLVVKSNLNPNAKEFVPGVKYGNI
inactive: [1] 0 | [2] -0.013 | [4] 0.039 | [5] -0.018 | [6] 0.02 | [7] -0.043 | [8] -0.001 | [9] -0.081 | [10] -0.073 | [11] 0.009 | [12] 0.045 | [13] -0.03 | [14] -0.056 | [15] 0.037 | [16] -0.092 | [17] 0.071 | [18] -0.038 | [19] -0.049 | [20] -0.019
active: [3] 0.272

NIT2 (UniProt Q9NQR4)
Chain of UniProt Q9NQR4 (Q9NQR4 whole entry, looked up): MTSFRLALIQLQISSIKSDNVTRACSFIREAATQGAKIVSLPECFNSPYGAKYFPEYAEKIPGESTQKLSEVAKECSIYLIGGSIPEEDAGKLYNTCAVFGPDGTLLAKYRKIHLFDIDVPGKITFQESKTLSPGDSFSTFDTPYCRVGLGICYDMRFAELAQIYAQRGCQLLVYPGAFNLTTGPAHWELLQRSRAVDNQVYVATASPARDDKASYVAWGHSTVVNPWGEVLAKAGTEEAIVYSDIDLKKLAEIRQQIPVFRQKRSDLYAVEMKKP
inactive: [1] -0.003 | [2] 0.005 | [3] -0.008 | [4] 0.005 | [5] -0.004 | [6] -0.004 | [7] 0.02 | [8] -0.013 | [9] -0.008 | [10] -0.012 | [11] 0.046 | [12] 0.047 | [13] -0.003 | [14] -0.05 | [15] 0.013 | [16] -0.032 | [17] 0.082 | [18] 0.012 | [19] 0.019 | [20] -0.017

MSI2 (UniProt Q96DH6)
Chain of UniProt Q96DH6 (Q96DH6 whole entry, looked up): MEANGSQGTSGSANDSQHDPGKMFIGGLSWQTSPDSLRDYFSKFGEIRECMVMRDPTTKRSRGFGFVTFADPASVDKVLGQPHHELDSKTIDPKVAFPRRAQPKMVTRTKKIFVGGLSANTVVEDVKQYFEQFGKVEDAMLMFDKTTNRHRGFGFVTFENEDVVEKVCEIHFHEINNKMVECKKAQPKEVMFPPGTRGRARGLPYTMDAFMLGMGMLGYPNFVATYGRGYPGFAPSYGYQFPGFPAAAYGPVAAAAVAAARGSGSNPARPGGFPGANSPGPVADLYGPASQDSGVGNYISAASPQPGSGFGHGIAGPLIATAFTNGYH
inactive: [1] 0.039 | [2] -0.007 | [3] 0.009 | [4] 0.016 | [5] -0.023 | [6] 0.13 | [7] -0.014 | [8] 0.002 | [9] -0.015 | [10] -0.002 | [11] 0.035 | [12] -0.082 | [13] -0.04 | [14] 0.076 | [15] -0.012 | [16] 0.144 | [17] -0.023 | [18] 0.026 | [19] -0.012 | [20] -0.031

NUSAP1 (UniProt Q9BXS6)
active: [7] -0.399
inactive: [1] 0.001 | [2] 0.009 | [3] -0.002 | [4] 0.073 | [5] 0.004 | [6] -0.009 | [8] 0.189 | [9] 0.019 | [10] -0.001 | [11] -0.17 | [12] 0.029 | [13] -0.02 | [14] 0.027 | [15] 0.07 | [16] 0.012 | [17] -0.028 | [18] 0.01 | [19] -0.002 | [20] -0.012

NCAPG2 (UniProt Q86XI2)
inactive: [1] 0.015 | [2] 0.044 | [3] 0.016 | [4] -0.055 | [5] -0.006 | [6] 0.025 | [7] -0.139 | [8] 0.074 | [9] 0.027 | [10] 0.027 | [11] -0.014 | [12] -0.217 | [13] -0.008 | [14] 0.023 | [15] 0.04 | [16] 0.002 | [17] -0.018 | [18] 0.004 | [19] -0.01 | [20] 0.038

MTHFD1L (UniProt B7ZM99)
inactive: [1] 0.01 | [2] 0 | [3] -0.033 | [4] -0.111 | [5] -0.002 | [6] 0.019 | [7] -0.013 | [8] -0.056 | [9] 0.004 | [10] 0.036 | [11] 0.029 | [12] -0.084 | [13] 0.02 | [14] 0.034 | [15] -0.01 | [16] -0.041 | [17] 0.072 | [18] 0.032 | [19] 0.009 | [20] -0.007

MTA3 (UniProt Q9BTC8)
inactive: [1] 0.019 | [2] 0.002 | [3] 0.017 | [4] 0.023 | [5] -0.022 | [6] -0.055 | [7] -0.017 | [8] -0.097 | [9] 0.036 | [10] -0.006 | [11] -0.016 | [12] -0.013 | [13] 0.019 | [14] 0.044 | [15] -0.043 | [16] 0.041 | [17] 0.091 | [18] 0.077 | [19] 0.025 | [20] -0.059

OSGEP (UniProt Q9NPF4)
inactive: [1] 0.003 | [2] 0.026 | [3] 0.031 | [4] -0.059 | [5] -0.037 | [6] -0.03 | [7] -0.065 | [8] 0.026 | [9] -0.006 | [10] -0.008 | [11] -0.062 | [12] 0 | [13] -0.047 | [14] 0 | [15] 0.03 | [16] -0.008 | [17] 0.016 | [18] 0.045 | [19] 0.007 | [20] -0.032

OAT (UniProt P04181)
inactive: [1] 0.066 | [2] 0.003 | [3] -0.012 | [4] -0.019 | [5] -0.014 | [6] -0.006 | [7] -0.119 | [8] 0.014 | [9] -0.004 | [10] -0.024 | [11] -0.023 | [12] -0.016 | [13] -0.03 | [14] -0.016 | [15] -0.023 | [16] -0.022 | [17] 0.091 | [18] 0.036 | [19] 0.006 | [20] 0.008

NUF2 (UniProt Q9BZD4)
Chain of UniProt Q9BZD4 (Q9BZD4 whole entry, looked up): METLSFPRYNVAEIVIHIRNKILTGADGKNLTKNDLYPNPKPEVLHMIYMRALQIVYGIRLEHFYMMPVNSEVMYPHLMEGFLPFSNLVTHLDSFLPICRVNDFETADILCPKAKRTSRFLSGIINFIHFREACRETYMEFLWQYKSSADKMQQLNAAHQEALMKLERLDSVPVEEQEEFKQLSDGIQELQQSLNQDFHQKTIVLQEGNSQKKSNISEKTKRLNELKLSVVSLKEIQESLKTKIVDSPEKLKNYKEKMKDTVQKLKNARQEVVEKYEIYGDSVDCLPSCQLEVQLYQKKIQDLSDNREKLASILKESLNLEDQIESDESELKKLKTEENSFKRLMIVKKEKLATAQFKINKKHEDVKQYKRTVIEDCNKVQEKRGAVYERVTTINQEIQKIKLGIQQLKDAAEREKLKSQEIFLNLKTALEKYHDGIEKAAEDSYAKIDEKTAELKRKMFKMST
inactive: [1] -0.01 | [2] 0.016 | [3] 0.048 | [4] -0.126 | [5] -0.029 | [6] 0.016 | [7] -0.069 | [8] -0.101 | [9] 0.032 | [10] 0.03 | [11] 0 | [12] -0.13 | [13] 0.03 | [14] 0.021 | [15] -0.007 | [16] 0.027 | [18] -0.012 | [19] 0.013 | [20] -0.033
active: [17] 0.264

NELFCD (UniProt Q8IXH7)
Chain of UniProt Q8IXH7 (Q8IXH7 whole entry, looked up): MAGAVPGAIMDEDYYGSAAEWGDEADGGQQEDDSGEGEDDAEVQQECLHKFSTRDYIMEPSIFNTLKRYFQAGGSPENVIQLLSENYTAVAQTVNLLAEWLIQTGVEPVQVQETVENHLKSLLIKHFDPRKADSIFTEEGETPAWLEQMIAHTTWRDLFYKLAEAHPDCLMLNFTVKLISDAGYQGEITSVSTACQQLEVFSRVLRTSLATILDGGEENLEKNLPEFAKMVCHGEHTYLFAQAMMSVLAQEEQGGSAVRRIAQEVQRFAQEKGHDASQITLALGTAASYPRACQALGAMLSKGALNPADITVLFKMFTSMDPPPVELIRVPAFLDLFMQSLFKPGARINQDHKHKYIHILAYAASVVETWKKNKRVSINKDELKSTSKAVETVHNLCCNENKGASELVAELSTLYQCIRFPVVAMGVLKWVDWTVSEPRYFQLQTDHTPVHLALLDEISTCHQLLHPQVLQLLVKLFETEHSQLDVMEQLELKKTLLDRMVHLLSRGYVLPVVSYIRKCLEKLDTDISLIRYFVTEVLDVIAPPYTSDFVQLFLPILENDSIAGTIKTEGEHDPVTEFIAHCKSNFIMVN
inactive: [1] 0.014 | [2] 0.037 | [3] 0.047 | [4] 0.006 | [5] -0.032 | [6] 0.02 | [7] 0.089 | [8] -0.049 | [9] -0.005 | [10] 0.012 | [11] 0.015 | [12] -0.148 | [13] 0.047 | [14] 0.041 | [15] -0.055 | [16] 0 | [17] 0.073 | [18] 0.023 | [19] -0.006 | [20] -0.009

NNT (UniProt Q13423)
inactive: [1] 0.012 | [2] -0.015 | [3] 0.013 | [4] 0.022 | [5] 0.031 | [6] -0.004 | [7] 0.041 | [8] -0.004 | [9] -0.025 | [10] -0.024 | [11] 0.006 | [12] 0.035 | [13] 0.021 | [14] -0.005 | [15] -0.04 | [16] -0.018 | [17] -0.017 | [18] -0.001 | [19] 0.021 | [20] 0.012

NOSTRIN (UniProt Q8IVI9)
Chain of UniProt Q8IVI9 (Q8IVI9 whole entry, looked up): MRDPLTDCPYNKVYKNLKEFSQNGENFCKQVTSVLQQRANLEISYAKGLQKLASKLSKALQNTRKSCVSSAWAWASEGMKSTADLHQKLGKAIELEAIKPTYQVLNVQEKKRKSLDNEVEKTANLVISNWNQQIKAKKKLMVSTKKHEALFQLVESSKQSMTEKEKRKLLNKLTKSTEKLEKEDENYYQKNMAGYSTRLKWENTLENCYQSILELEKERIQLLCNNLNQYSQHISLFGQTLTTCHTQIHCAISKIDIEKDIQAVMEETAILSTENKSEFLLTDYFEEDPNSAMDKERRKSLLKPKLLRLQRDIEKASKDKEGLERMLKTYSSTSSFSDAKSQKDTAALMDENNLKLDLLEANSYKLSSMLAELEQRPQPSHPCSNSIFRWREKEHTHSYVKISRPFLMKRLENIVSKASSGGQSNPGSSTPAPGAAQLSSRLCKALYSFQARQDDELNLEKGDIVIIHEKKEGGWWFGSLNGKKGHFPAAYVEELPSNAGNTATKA
inactive: [1] 0.091 | [2] 0.024 | [3] 0.085 | [4] -0.178 | [5] -0.029 | [6] -0.026 | [7] 0.025 | [8] -0.094 | [9] -0.001 | [10] -0.054 | [11] -0.009 | [13] 0.027 | [14] 0.07 | [15] 0.061 | [16] -0.112 | [17] 0.11 | [18] -0.019 | [19] 0 | [20] 0.004
active: [12] -0.35

MYOM1 (UniProt P52179)
inactive: [1] 0.015 | [2] -0.082 | [3] 0.021 | [4] 0.049 | [5] 0.123 | [6] -0.356 | [7] -0.185 | [8] 0.088 | [9] -0.086 | [10] -0.163 | [11] 0.039 | [12] -0.033 | [13] -0.092 | [14] 0.194 | [15] 0.139 | [16] 0.065 | [17] -0.011 | [18] 0.215 | [19] -0.06 | [20] 0.026
